Assay results taken from PubChem BioAssay (Tox21).
Results filed as inconclusive are left out. The source made the active and inactive calls. Calls come from the whole dose curve; as a rule, active = well fitted activation curve with a large enough effect in the repeat runs; inconclusive = weak or mixed curves; inactive = flat fitted curve, though single readings scatter.

assay: A CellTox Green Cytotoxicity Assay to monitor cytotoxicity in HEK293 cells - 32 hour (AID 1224881); conditions: CellTox Green fluorescence; series mostly up to 76.8 µM; cytotoxicity increase: at the top concentration; note: nearly all actives have a fitted effect of over 40% in size
Description: National Center for Advancing Translational Sciences [NCATS]
NIH Chemical Genomics Center [NCGC]
U.S. Environmental Protection Agency [EPA]
National Institutes of Environmental Health Sciences [NIEHS]
National Toxicology Program [NTP]
Cell-based models are critical for drug discovery. Determining the natural cytotoxic effects resulting from test compounds is an essential research activity. A CellTox Green Cytotoxicity Assay to monitor cytotoxicity in real time of continues cell culture during 40 hours of the compound treatment was used to screen Tox21 10K library compounds in Hek293 cells. CellTox Green Cytotoxicity Assay is a nonlytic, homogeneous, biofluorescent method to measure cytotoxicity in cell culture after experimental manipulation. The assay system uses a proprietary asymmetric cyanine dye that is excluded from viable cells but preferentially stains the dead cell's DNA. […] Viable cells produce no appreciable increases in fluorescence. Therefore, the fluorescence signal produced by the binding interaction with dead cell DNA is proportional to cytotoxicity.
The mixture of Hek293 cell suspension and reagents were dispensed at 600cells/6 ul/well in 1536-well tissue culture treated black solid bottom plates using a Multidrop dispenser. After the assay plates were incubated at a 37 C/5% CO2 incubator for 5 hours, 23 nL of compounds dissolved in DMSO, positive and negative controls was transferred to the assay plate by a pintool work station. The plates were incubated at 37 C for 40 hours. The fluorescence intensity were measured at 0h, 8h, 16h, 24h, 32h and 40h time points using ViewLux plate reader during compound treatment.
% is set by controls: 0 for no effect and ±100 for the full control effect; potency is the fitted concentration of half-maximal effect.

SMILES | cytotoxicity increase | Potency
C1CCC(C2CCCCC2)CC1 | 7.8% (inactive) | –
O=NN1CCN(N=O)CC1 | -0.556% (inactive) | –
CCC(=O)c1ccccc1 | 3.75% (inactive) | –
Oc1c(Cl)cccc1Cl | -0.26% (inactive) | –
CCC(=O)C(CCN(C)C)(c1ccccc1)c1ccccc1 | 9.36% [at 35.3 µM] (inactive) | –
O=[N+]([O-])c1ccc(CBr)cc1 | 2.61% (inactive) | –
NC(=O)c1cc([N+](=O)[O-])cc([N+](=O)[O-])c1 | -1.62% [at 35.3 µM] (inactive) | –
N#CC(O)c1ccccc1 (stereo not given) | 1.32% (inactive) | –
N#CC(Cl)(Cl)Cl | 16.9% (inactive) | –
CNNC | 15.3% (inactive) | –
O=C1CN2CCOC2(c2ccccc2Cl)c2cc(Cl)ccc2N1 (stereo not given) | -1.76% [at 35.3 µM] (inactive) | –
COc1ncc(F)c2nc(S(=O)(=O)Nc3c(F)cccc3F)nn12 | – | 13.9 µM (active)
CCN(Cc1ccc(Cl)nc1)/C(=C/[N+](=O)[O-])NC | 10.4% [at 35.3 µM] (inactive) | –
CNC(=O)Oc1ccc(N(C)C)c(C)c1 | -1.41% (inactive) | –
CCOC(=O)NC(=S)Nc1ccccc1NC(=S)NC(=O)OCC | 6.75% (inactive) | –
CN1C[C@@H](NS(=O)(=O)N(C)C)C[C@@H]2c3cccc4c3c(cn4C)C[C@H]21 | -0.109% [at 35.3 µM] (inactive) | –
COc1cc(OC)nc(NC(=O)NS(=O)(=O)c2ncccc2C(=O)N(C)C)n1 | 0.302% (inactive) | –
N#Cc1c(Cl)cccc1Cl | 5.05% (inactive) | –
CC(C)CC(N(C)C)C1(c2ccc(Cl)cc2)CCC1 (stereo not given) | – | 23.9 µM (active)
COC(=O)c1c(C(F)F)nc(C(F)(F)F)c(C2=NCCS2)c1CC(C)C | -0.747% (inactive) | –

SMILES | cytotoxicity increase | Potency
O=CNC(N1CCN(C(NC=O)C(Cl)(Cl)Cl)CC1)C(Cl)(Cl)Cl (stereo not given) | -13.5% (inactive) | –
CCOC(=O)C1(c2ccccc2)CCN(CCc2ccc(N)cc2)CC1 | -1.01% [at 35.3 µM] (inactive) | –
N#CCBr | 0.655% (inactive) | –
CCCCOC(=O)c1ccccc1C(=O)O | -8.83% (inactive) | –
CCOP(=S)(OCC)SCSc1ccc(Cl)cc1 | -0.801% (inactive) | –
COc1cccc(C(=O)NN(C(=O)c2cc(C)cc(C)c2)C(C)(C)C)c1C | -11.2% (inactive) | –
CC1CN1P(=O)(N1CC1C)N1CC1C (stereo not given) | 4% (inactive) | –
Cc1ncc2n1-c1ccc(Cl)cc1C(c1ccccc1F)=NC2 | -22.3% [at 35.3 µM] (inactive) | –
Cc1ncsc1CCCl | -7.25% [at 35.3 µM] (inactive) | –
Nc1n[nH]c(N)n1 | -12.9% (inactive) | –
ClC(Br)Br | 2.49% (inactive) | –
COC(=O)C1=CCCN(C)C1 | 14.1% [at 35.3 µM] (inactive) | –
COc1cc(OC)nc(Sc2cccc(Cl)c2C(=O)O)n1 | -12% (inactive) | –
CS(=O)(=O)c1cc(C(F)(F)F)ccc1C(=O)c1cnoc1C1CC1 | 0.934% (inactive) | –
Cc1nc(N)nc(N)n1 | -3.7% (inactive) | –
O=C1OC(c2ccc(O)c(S(=O)(=O)O)c2)(c2ccc(O)c(S(=O)(=O)O)c2)c2c(Br)c(Br)c(Br)c(Br)c21 | 1.79% [at 35.3 µM] (inactive) | –
CC1=NNC(=O)N(/N=C/c2cccnc2)C1 | -8.78% (inactive) | –
CN(C)CCc1ccc(O)cc1 | -6.45% [at 35.3 µM] (inactive) | –
CCN(CC)C(=O)[C@@H]1C=C2c3cccc4[nH]cc(c34)C[C@H]2N(C)C1 | 17.7% [at 200 µM] (inactive) | –
C[C@H]1CCC[C@H](O)CCCCCc2cc(O)cc(O)c2C(=O)O1 | -0.111% (inactive) | –
